The values below come from PubChem BioAssay (Tox21).

Inconclusive results are not listed. Where a call stands in place of a potency, no number is given. Active and inactive are the calls of the source. Calls come from the whole dose curve; as a rule, active = well fitted cell-killing curve with a large enough effect in the repeat runs; inconclusive = weak or mixed curves, or effect the other way; inactive = no such curve, though single readings can be large or run the other way.

This assay can be described thus: qHTS assay to identify small molecule antagonists of the glucocorticoid receptor (GR) signaling pathway - cell viability counter screen (AID 720693). Note: nearly all actives have a fitted effect of over 55% in size. The conditions noted are these: GR-bla HeLa viability, CellTiter-Glo luminescence, 18 h, with 5 nM dexamethasone present; series mostly up to 58.5 µM. Background: Quantitative high-throughput screening tests each substance at several concentrations.
With `O=C(OCc1ccccc1)c1cccnc1`, the Potency entry was “inactive”.
In the case of `CC(C)(CO)[C@@H](O)C(=O)NCCC(=O)NCCSSCCNC(=O)CCNC(=O)[C@H](O)C(C)(C)CO`, the Potency entry is “inactive”.
As for `COc1cc(C)c(/C=C/C(C)=C/C=C/C(C)=C/C(=O)O)c(C)c1C`, the Potency entry was “inactive”.
For the compound `O=C(O)c1cc2ccccc2c(Cc2c(O)c(C(=O)O)cc3ccccc23)c1O`, the Potency result is “inactive”.
Under `O=C(OCCO)c1ccccc1O` stands “inactive”; under `C=C[C@]1(C)C[C@@H](OC(=O)CO)[C@]2(C)[C@H](C)CC[C@]3(CCC(=O)[C@H]32)[C@@H](C)[C@@H]1O`, “inactive”; under `CC(C)[C@@H](C)/C=C/[C@@H](C)[C@H]1CC[C@H]2/C(=C/C=C3\C[C@@H](O)CC[C@@H]3C)CCC[C@]12C`, “inactive”.
Under `CC(=O)OCC(=O)[C@@]1(O)[C@H](C)C[C@H]2[C@@H]3C[C@H](F)C4=CC(=O)C=C[C@]4(C)[C@H]3[C@@H](O)C[C@@]21C` stands “inactive”; under `C=Cc1c(C)c2cc3nc(cc4[nH]c(cc5nc(cc1[nH]2)C(C)=C5CCC(=O)OC)c(CCC(=O)O)c4C)[C@@]1(C)C3=CC=C(C(=O)OC)[C@H]1C(=O)OC`, “inactive”.
To `COCC(=O)Nc1cc(Sc2ccccc2)ccc1N=C(NC(=O)OC)NC(=O)OC` belongs “inactive”; to `CC(Oc1ccccc1)C(=O)N[C@@H]1C(=O)N2[C@@H]1SC(C)(C)[C@@H]2C(=O)O` (stereo partly specified), “inactive”.
Consider `CCC(=O)Oc1ccc2c(c1)CC[C@@H]1[C@@H]2CC[C@]2(C)[C@@H](OC(=O)CC)CC[C@@H]12`, for which the Potency result was “inactive”.
Take `CCN(CC)CCOC(=O)c1cccnc1`: the Potency entry was “inactive”.
Under `COc1ccc(-c2noc(CC(=O)O)c2-c2ccc(OC)cc2)cc1` stands “inactive”; under `NCCC[C@H](N)C(=O)O`, “inactive”.
In the case of `CC(C)CN(C[C@@H](O)[C@H](Cc1ccccc1)NC(=O)O[C@@H]1CCOC1)S(=O)(=O)c1ccc(N)cc1`, the Potency result was “inactive”.
As for `COc1cc2c(cc1OC)CC(=O)N(CCCN(C)C[C@H]1Cc3cc(OC)c(OC)cc31)CC2`, the Potency result is “inactive”.
Under `CCC[C@@H]1C[C@@H](C(=O)N[C@@H]([C@H]2O[C@H](SC)[C@H](O)[C@@H](O)[C@H]2O)[C@H](C)Cl)N(C)C1` stands “inactive”; under `Cc1cc(/C=C/c2ccc3cc(N(C)C)ccc3[n+]2C)c(C)n1-c1ccccc1`, “inactive”; under `CC(O)[C@H]1CC[C@H]2[C@@H]3CC[C@@H]4C[C@@H](O)CC[C@]4(C)[C@H]3CC[C@]12C` (stereo partly specified), “inactive”.
For `CNC(=O)[C@H](Cc1c[nH]c2ccccc12)NC(=O)[C@@H](CC(=O)NO)CC(C)C`, the Potency result was “inactive”.
